Out of some 5,500 compounds screened, about 2,000 (36%) were called active. Roughly 18% stayed inconclusive and do not appear here. Cut-off read from the data, not from the text of the source: active = normalized growth mostly below about 0.91 (no sharp cut-off); inconclusive = no clear call, values can overlap the other calls; inactive = mostly above about 0.92. The list shows a part of the results.
Assay: chemical genetic growth profiling, strain panel (AID 1159580);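 note: tested at 20 µM; growth read once vehicle control cultures reached saturation at 30 °C; 1 = growth at the plate median or of vehicle wells; lower values mean less growth of the strain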
Conditions: S. cerevisiae deletion strains, growth OD
[1] = locus YAL013W, strain DEP1, hits give low values
[2] = locus YJR075W, strain HOC1, hits give low values
[3] = locus YNL153C, strain GIM3, hits give low values
[4] = locus YDL101C, strain DUN1, hits give low values
[5] = locus YHR030C, strain SLT2, hits give low values

Measured: normalized growth

Cc1cccc(C)c1OCC(N)C(C)C (centres undefined)
inactive: [1] 1.01 | locus YAL040C, strain CLN3, hits give low values 0.995 | locus YCL061C, strain MRC1 (second series), hits give low values 1 | locus YDR363W, strain ESC2, hits give low values 0.999 | locus YER002W, strain NOP16, hits give low values 0.998 | [2] 1.01 | locus YNL128W, strain TEP1, hits give low values 0.988 | [3] 1.02 | locus YNL175C, strain NOP13, hits give low values 1.02 | locus YNL197C, strain WHI3, hits give low values 1 | locus YNL224C, strain SQS1, hits give low values 0.998 | locus YOR083W, strain WHI5 (second series), hits give low values 1

N#CSCC(=O)c1ccccc1
active: locus YAR019C, strain CDC15, hits give low values 0.0948 | locus YBL105C, strain PKC1, hits give low values 0.0869 | locus YBR135W, strain CKS1, hits give low values 0.0998 | locus YBR136W, strain MEC1, hits give low values 0.0968 | locus YBR160W, strain CDC28, hits give low values 0.101 | locus YDL017W, strain CDC7, hits give low values 0.092 | locus YDL028C, strain MPS1, hits give low values 0.108 | [4] 0.159 | locus YDL108W, strain KIN28, hits give low values 0.107 | locus YDL214C, strain PRR2, hits give low values 0.125 | locus YDR052C, strain DBF4, hits give low values 0.273 | locus YDR477W, strain SNF1, hits give low values 0.107 | locus YER123W, strain YCK3, hits give low values 0.121 | locus YER133W, strain GLC7, hits give low values 0.12 | locus YFL009W, strain cdc4, hits give low values 0.104 | locus YFL029C, strain CAK1, hits give low values 0.0973 | locus YFR003C, strain YPI1, hits give low values 0.0991 | locus YFR019W, strain FAB1, hits give low values 0.0919 | locus YGR040W, strain KSS1, hits give low values 0.119 | locus YGR052W, strain FMP48, hits give low values 0.127 | locus YGR092W, strain DBF2, hits give low values 0.0982 | [5] 0.111 | locus YHR079C, strain IRE1, hits give low values 0.107 | locus YHR082C, strain KSP1, hits give low values 0.145 | locus YHR205W, strain SCH9, hits give low values 0.00392 | locus YIL147C, strain SLN1, hits give low values 0.0993 | locus YJL095W, strain BCK1, hits give low values 0.101 | locus YJL128C, strain PBS2, hits give low values 0.499 | locus YJL157C, strain FAR1, hits give low values 0.0986 | locus YJR016C, strain ILV3, hits give low values 0.0975 | locus YJR066W, strain TOR1 (second series), hits give low values 0.101 | locus YJR066W, strain TOR1, hits give low values 0.122 | locus YKL048C, strain ELM1, hits give low values 0.154 | locus YKL067W, strain YNK1, hits give low values 0.119 | locus YKL101W, strain HSL1, hits give low values 0.115 | locus YKL193C, strain SDS22, hits give low values 0.105 | locus YKL203C, strain TOR2, hits give low values 0.112 | locus YLR113W, strain HOG1, hits give low values 0.147 | locus YLR133W, strain CKI1, hits give low values 0.0895 | locus YLR403W, strain SFP1, hits give low values 0.0174 | locus YML070W, strain DAK1, hits give low values 0.126 | locus YMR001C, strain CDC5, hits give low values 0.0981 | locus YMR205C, strain PFK2 (second series), hits give low values 0.095 | locus YMR277W, strain FCP1, hits give low values 0.0965 | locus YNL006W, strain LST8, hits give low values 0.0939 | locus YNL020C, strain ARK1, hits give low values 0.0915 | locus YNL161W, strain CBK1, hits give low values 0.0943 | locus YNL183C, strain NPR1, hits give low values 0.13 | locus YNL207W, strain RIO2, hits give low values 0.121 | locus YNL222W, strain SSU72, hits give low values 0.0984 | locus YNL307C, strain MCK1 (second series), hits give low values 0.0995 | locus YOL078W, strain AVO1, hits give low values 0.107 | locus YOL136C, strain PFK27, hits give low values 0.14 | locus YOR061W, strain CKA2, hits give low values 0.158 | locus YOR119C, strain RIO1, hits give low values 0.132 | locus YOR231W, strain MKK1, hits give low values 0.118 | locus YOR329C, strain SCD5, hits give low values 0.0919 | locus YPL031C, strain PHO85, hits give low values 0.107 | locus YPL153C, strain RAD53, hits give low values 0.117 | locus YPL204W, strain HRR25, hits give low values 0.109 | locus YPL209C, strain IPL1, hits give low values 0.0967 | locus YPL256C, strain CLN2, hits give low values 0.135 | locus YPR025C, strain CCL1, hits give low values 0.0952 | locus YPR106W, strain ISR1, hits give low values 0.469 | locus YPR111W, strain DBF20, hits give low values 0.505 | strain NNK1, hits give low values 0.0857 | strain TSCII, hits give low values 0.0982

O=C1NC2CC2N1C(=O)OCc1ccccc1 (centres undefined)
inactive: [1] 1 | locus YBR229C, strain ROT2, hits give low values 1 | [4] 1.01 | locus YDR150W, strain NUM1, hits give low values 1.02 | locus YEL061C, strain CIN8, hits give low values 0.956 | locus YGR078C, strain PAC10, hits give low values 1.01 | [5] 1.06 | locus YHR087W, strain rtc3, hits give low values 0.969 | locus YJL187C, strain SWE1, hits give low values 0.991 | locus YJR043C, strain POL32, hits give low values 0.993 | [2] 1.01 | locus YLR039C, strain RIC1, hits give low values 0.99 | locus YLR058C, strain SHM2 (second series), hits give low values 0.995 | locus YLR085C, strain ARP6, hits give low values 0.978 | locus YLR262C, strain YPT6, hits give low values 1.02 | locus YML094W, strain GIM5, hits give low values 0.992 | locus YMR219W, strain ESC1, hits give low values 1 | locus YMR263W, strain SAP30, hits give low values 0.978 | [3] 1.01 | locus YNL298W, strain CLA4 (second series), hits give low values 0.954 | locus YNL322C, strain KRE1, hits give low values 1 | locus YNR030W, strain Alg12, hits give low values 0.988 | locus YPL055C, strain LGE1, hits give low values 0.99 | locus YPL241C, strain CIN2, hits give low values 1.01 | locus YPR135W, strain CTF4, hits give low values 1.03

Reference: PubChem BioAssay AID1159580 (chemical genetic matrix, 2015)
